S2 tox: viability counter-screen for ATXN expression inhibitors. S2 cells (HEK-293 line with an ATXN2-luciferase reporter) viability, CellTiter-Fluor protease fluorescence, 24 h. Potency, µM (series often up to 56.7 µM), hits mostly cytotoxic. hit rate 0.49% among 400,000; note: potency is the fitted concentration of half-maximal effect; nearly all actives have a fitted effect of over 40% in size
TGFb SMAD3 inh: blocks TGF-b signaling; Potency, µM (series often up to 46.1 µM), for inactives: top-dose activity, negative = inhibition, hits mostly inhibitors; HepG2 CAGA-GFP TGF-b/SMAD3 reporter, GFP fluorescence, 18 h; TGF-beta stimulated, 500 pg/mL final; AID 588855; hit rate 1.2% among 410,000; note: potency is the fitted concentration of half-maximal effect; % is set by controls: 0 for no effect and ±100 for the full control effect; nearly all actives have a fitted effect of over 65% in size
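Inhibition was scored as loss of TGF-beta-induced (500 pg/mL final, 18 hours, 37 degrees C) GFP in HEPG2 cells carrying a CAGA-GFP reporter, in DMEM with 1% FBS. Well GFP was summed per cell; Activity was normalised to unstimulated and stimulated DMSO wells, then concentration-response fitting.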
ATXN2 expr inh: reduces ATXN2 reporter expression in HEK-293 cells; AID 1745845; hit rate 0.72% among 360,000; Potency, µM (doses to about 57 µM), without a hit: at the highest dose activity change, negative = inhibition, usual class: inhibitors; HEK-293 ATXN2-luciferase reporter, luminescence, 24 h; note: potency is the fitted concentration of half-maximal effect; % is set by controls: 0 for no effect and ±100 for the full control effect; nearly all actives have a fitted effect of over 55% in size
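ATXN2-luciferase reporter cells (luciferase flanked by upstream and downstream ATXN2 gene portions) were treated 24 h at 37 °C with compounds at up to 57 uM. SteadyGlo luminescence gave expression; GF-AFC fluorescence gave viability.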
D3 antag: antagonists of human D3 dopamine receptor; hit rate 2.5% among 360,000; D3R cells, DiscoveRx beta-arrestin luminescence, antagonist mode; hits give low values; AID 652054; max response, negative = inhibition, %; P35462; in the data active = max response below about -50%; inconclusive = no clear call, values can overlap the other calls; note: % is set by controls: 0 for no effect and ±100 for the full control effect
Target sequence (P35462 whole entry, looked up): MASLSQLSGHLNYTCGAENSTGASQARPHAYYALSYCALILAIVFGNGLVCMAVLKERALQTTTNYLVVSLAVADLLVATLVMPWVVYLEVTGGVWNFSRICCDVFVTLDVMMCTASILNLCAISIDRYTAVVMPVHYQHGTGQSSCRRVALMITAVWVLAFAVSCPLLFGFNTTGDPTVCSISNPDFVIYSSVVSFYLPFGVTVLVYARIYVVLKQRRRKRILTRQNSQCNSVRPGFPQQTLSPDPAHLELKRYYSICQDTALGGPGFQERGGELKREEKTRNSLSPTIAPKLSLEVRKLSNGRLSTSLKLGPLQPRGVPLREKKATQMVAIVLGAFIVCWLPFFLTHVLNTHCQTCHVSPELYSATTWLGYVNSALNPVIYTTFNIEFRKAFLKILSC
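Cells expressing the human receptor were seeded at 1500 cells/well, incubated overnight at 37 degrees C in 5% CO2, then exposed to library compounds with dopamine controls for 90 minutes at 37 degrees C before luminescent detection.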
HepG2 tox: kills HepG2 cells in TGF-b inhibitor counter-screen; HepG2 CAGA-GFP viability, ATP luminescence, 18 h; Potency, µM (series often up to 46.1 µM), without a hit: at the top dose activity change, negative = cytotoxicity, most hits filed as cytotoxic; hit rate 0.76% among 410,000; AID 588856; note: potency is the fitted concentration of half-maximal effect
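HepG2 CAGA-GFP cells (1000/well, DMEM with 1% FBS) received compound, then TGF-beta at 500 pg/mL final, and were incubated 18 hours at 37 degrees C. Viability was read by CellTiter-Glo luminescence. Media-only wells were set as complete cell-killing and DMSO as no toxicity.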
D3 ag: agonists of human D3 dopamine receptor; D3R DiscoveRx beta-arrestin cells, luminescence, 90 min; P35462; max activation, %; hit rate 0.58% among 410,000; in the data active = max activation above about 30%; note: 0% is about no effect
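Cells at 1500/well, incubated overnight, then treated with pinned compounds (dopamine as control) for 90 min at 37 degrees C. DiscoveRx reagent added for 30 - 60 minutes at room temperature; luminescence read.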
* hit, by the source's call; i = inactive; ? = inconclusive; / = not tested or not shown; ! = not active in a repeat. This is a sample that favours compounds with a hit; in the whole collection about 4.7% have one here. Unless noted, calls come from the whole dose curve; as a rule, active = well fitted curve in the direction sought with a large enough effect; inconclusive = small, poorly fitted or top-dose-only effect, or another doubt; inactive = no such curve, though single readings can be large; an effect the other way counts as inactive or inconclusive.

SMILES | S2 tox | TGFb SMAD3 inh | ATXN2 expr inh | D3 antag | HepG2 tox | D3 ag
C[C@H]1C[C@@H]2[C@H]([C@@H](O)C[C@@]3(C)[C@H]2CC[C@]3(O)C(=O)COC(=O)CCC(=O)O)[C@@]2(C)C=CC(=O)C=C12 | i | / | / | / | / | 2
CC(C)(C)OC(=O)N1CCC(c2c(C(=O)NCCN3CCC(Cc4ccccc4)CC3)cnn2-c2cccc(Cl)c2)CC1 | / | ? | / | / | 7.1µM* | -31
CCOC(=O)c1c(C)n(C)c2ccc(OC)c(NC(=O)CCN3CCC(Cc4ccccc4)CC3)c12 | i | -21% | / | -120* | -39% | -21
Cc1ccccc1CCNC(=O)c1ccc(NC(=O)N2CC(C)Sc3ccccc32)cc1 (stereo unspecified) | i | 0% | 25% | / | -19% | 4
O=C1c2ccccc2C(=O)N1CC(O)COc1cccc2ccccc12 (stereo unspecified) | i | -15% | -2% | -24 | -12% | -3
COc1cc(/C=N/NS(=O)(=O)c2ccc3ccccc3c2)ccc1OCc1ccc(C(=O)O)cc1 | i | -6% | -2% | 0 | -28% | 8
O=C(N(c1ccccc1)c1ccccc1)N(c1ccccc1)c1ccccc1 | ? | 16µM* | / | -2 | -10% | -5
S=C(Nc1ccc2c(c1)OCO2)NC1CCN(Cc2ccccc2)CC1 | i | -7% | 1% | -65* | -28% | -59
C1=Cc2ccccc2/C1=C\c1cc[cH-]c1.[Fe+2].c1cc[cH-]c1 | / | ? | / | / | 1% | /
O=C(Nc1cc(F)ccc1F)c1ccc(CN2CC(=O)N3CCCCC3C2=O)cc1 (stereo unspecified) | / | 0% | / | / | -1% | -4
CN(Cc1ccccc1)C(=O)c1[nH]cnc1C(=O)NCc1ccc(CNC(=O)OC(C)(C)C)cc1 | ? | ? | -13% | 78 | 0% | 70*
C=C1C=C(C)n2ncc(C(=O)Nc3cccc4cnccc34)c2N1 | / | 19% | / | / | -3% | /
Cc1ccc(Cn2cc(/C=N/Nc3ccc([N+](=O)[O-])cn3)c3ccccc32)cc1 | i | 4.5µM* | -15% | -29 | -33% | -8
CCOC(=O)c1[nH]cnc1C(=O)NC1CCN(C(=O)OC(C)(C)C)CC1 | i | ? | 10% | 11 | 1% | 34*
Cc1ccc(NC(=O)C(OC(=O)c2ccc(NC(N)=O)cc2)c2ccccc2)cc1Cl (stereo unspecified) | i | ? | 26% | -7 | 13µM* | -4
Cc1ccc(Cc2c(-c3ccc(C)cc3)nc3cc(C)ccn23)cc1 | 32µM* | ? | ? | -8 | -70% | 2
Cc1ccc(S(=O)(=O)/N=C2\C=C(Nc3cccc(C(=O)O)c3)C(=O)c3ccccc32)cc1 | ? | 13µM* | ? | ? | -111% | -24
CCC1CCCCN1S(=O)(=O)c1ccc(C(=O)Nc2sc3c(c2C(=O)NC)CCC3)cc1 (stereo unspecified) | / | -1% | -18% | / | -29% | -8
Cc1ccc(Cl)cc1NC(=O)CSc1nc2c(c(=O)[nH]1)CN(Cc1ccccc1)CC2 | i | ? | -9% | / | -15% | 5
Cc1ccc(Nc2nc(NCCO)c3ccccc3n2)cc1C | i | 14µM* | -20% | 5 | -65% | 10
CC(C)Cc1ccc(S(=O)(=O)NCc2nc3cccnc3n2Cc2ccccc2)cc1 | / | ? | / | / | -25% | -7
COc1ccc(CN2CCCC(n3cc(C(=O)N4CCCCC4)nn3)C2)cc1OC (stereo unspecified) | i | / | / | / | / | /
CC(C)(C)c1ccc(/C=C(\c2nc3ccccc3[nH]2)S(=O)(=O)c2ccccc2)cc1 | 20µM* | 16µM* | 16µM* | -66* | -51% | -10
CCOc1ccc(OCCNC2CCCC2)cc1 | i | -18% | 5% | -60* | 0% | -3
CCCCCc1cc(=O)oc2c(C(CCN3CCN(c4ccccc4)CC3)c3ccc(N(C)C)cc3)c(OC)cc(OC)c12 (stereo unspecified) | ? | -1% | -9% | -52* | -1% | -45
SMILES | S2 tox | TGFb SMAD3 inh | ATXN2 expr inh | D3 antag | HepG2 tox | D3 ag
CCOC(=O)c1cc(C#N)c(SC(C(=O)N2CCCCC2)c2ccccc2)nc1C (stereo unspecified) | / | -9% | / | / | -7% | /
Cc1ccc(CS(=O)(=O)c2ncc(Cl)c(C(=O)Nc3nnc(C(C)C)s3)n2)cc1 | ? | 13µM* | ? | 0 | 11µM*! | -21
COc1ccccc1NS(=O)(=O)c1cccc(C(=O)N(C)Cc2cccs2)c1 | i | 0% | -8% | -13 | 1% | -3
O=C(NCc1ccncc1)C12C[C@H]3C[C@@H](C1)CC(c1ccc(Cl)cc1)(C3)C2 | / | / | -4% | / | / | /
CC(=O)c1cc(-c2ccccc2)n(CCC(=O)NCCc2ccccc2)c1C | / | -24% | / | / | -18% | 1
COc1ccc(NC(=O)Nc2cccc3c2O[C@H](CN(C)C(=O)Nc2ccc(OC)cc2)[C@@H](C)CN([C@H](C)CO)C3=O)cc1 | i | -19% | 20% | 65 | 3% | 33*
CC(=O)OCC(=O)[C@@]1(OC(C)=O)[C@H](C)C[C@H]2[C@@H]3C[C@H](F)C4=CC(=O)C=C[C@@]4(C)[C@]3(F)[C@H](O)C[C@@]21C | i | / | / | / | / | /
COc1ccc(-c2oc3ccc(N4CCOCC4)cc3c2C#CCO)cc1 | ? | 15% | ? | 95 | -47% | 18
CSc1ccc(CN2CCC(C)(Oc3cccc(F)c3)C2)cc1 (stereo unspecified) | i | -3% | -11% | -92* | -18% | -22
C#CCCCCCCC#CCN(C)C | i | -10% | 6% | -58* | -17% | -15
Cc1ccc(-c2c(CN3CCN(c4cccc(C(F)(F)F)c4)CC3)csc2C)cc1 | / | ? | / | / | -31% | -14
O=[N+]([O-])c1cccc(NC(=S)NCCc2ccccc2)c1 | i | ? | -12% | -71* | -5% | -25
CCCNC(=O)C1(C)CCN(Cc2cc(C(F)(F)F)ccc2Cl)C1 (stereo unspecified) | i | 2% | 5% | -57* | -11% | -14
COc1ccc(Nc2ncc3c(n2)CCN(Cc2ccccc2C)C3)c(OC)c1 | i | 0% | -1% | / | 2% | -17
Cn1c(NCC(O)c2ccccc2)nc2c1c(=O)n(Cc1ccc(Cl)c(Cl)c1)c(=O)n2C (stereo unspecified) | ? | ? | ? | ? | -95% | 33*
CC(=O)Nc1ccc(S(=O)(=O)N2CCCCC2c2cccnc2)cc1 (stereo unspecified) | i | -7% | 6% | -6 | -11% | 1
CCOc1ccccc1N1CC(c2nc3ccccc3n2CCCOc2ccc(OC)cc2)CC1=O (stereo unspecified) | i | 0% | 9% | / | -3% | 5
COc1cccc(N2CCN(C(=O)CC(NC(=O)c3ccccc3)c3ccccc3)CC2)c1 (stereo unspecified) | i | -13% | 0% | -54* | -56% | -9

Bioassay records deposited in PubChem by National Center for Advancing Translational Sciences (NCATS).
